Consider 13 molecules from PubChem BioAssay (Tox21).

Assay [1] in a line: qHTS assay to identify small molecule agonists of the estrogen receptor alpha (ER-alpha) signaling pathway in the presence of an antagonist - cell viability counter screen (AID 1259386).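 Further: series mostly up to about 92 µM; cells exposed to compounds for 22 h at 37 °C before the viability read; on the % scale 0 is the no-effect control and ±100 the full control effect; nearly all actives have a fitted effect of over 30% in size.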 In outline: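 Cytotoxicity was measured in parallel with the ERE-luciferase agonist screen, in the same wells. The cells were VM7Luc4E2, which endogenously express ER-alpha, and treatment was with compounds plus 10.0nM ICI-182,780 for 22hr.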

For assay [2], the target named is Progesterone receptor (Homo sapiens) (UniProt P06401). In words: qHTS assay to identify small molecule agonists of the progesterone receptor (PR) signaling pathway (AID 1346784; calls by dose curve; further: on the % scale 0 is the no-effect control and ±100 the full control effect; nearly all actives have a fitted effect of over 30% in size). In short, it runs like this:
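Using charcoal-stripped serum (2%) to limit endogenous steroids, PR-UAS-bla HEK 293T cells received compounds for 16 hr at 37C after 6 hr plating; beta-lactamase FRET fluorescence was recorded following 2 hr substrate loading at room temperature.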

For assay [3] the target is unchanged. In words: qHTS assay to identify small molecule antagonists of the progesterone receptor (PR) signaling pathway (AID 1346795; active means well fitted inhibition curve with a large enough effect in the signal ratio in the repeat runs, not every such curve was filed as active; the % refers to the signal ratio; further: on the % scale 0 is the no-effect control and ±100 the full control effect). In short, it runs like this:
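Inhibition of R5020-induced (1 nM final) beta-lactamase reporter signal in PR-UAS-bla HEK293T cells was scored by FRET fluorescence after overnight (16 hr) compound treatment.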

Assay [4] can be described thus: qHTS assay to identify small molecule antagonists of the progesterone receptor (PR) signaling pathway - cell viability counter screen (AID 1346798). Further: series mostly up to about 92 µM; on the % scale 0 is the no-effect control and ±100 the full control effect; nearly all actives have a fitted effect of over 50% in size. In outline: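 ATP content as viability readout: CellTiter-Glo luminescence, 30 min room temperature, in PR-UAS-bla HEK293T cells after 16 hr compound/R5020 treatment at 37C and 5% CO2.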
A general note: qHTS replaces the single test concentration by a dilution series.

Assay [5] is described as follows: qHTS assay to identify small molecule agonists of the progesterone receptor (PR) signaling pathway - cell viability counter screen (AID 1346799; calls by dose curve; further: on the % scale 0 is the no-effect control and ±100 the full control effect; nearly all actives have a fitted effect of over 45% in size). In outline:
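Cytotoxicity in PR-bla HEK293T cells: 16 h compound, 37C; CellTiter-Glo added post-FRET read; luminescence after 30 min RT.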

Assay [6] in a line: qHTS assay to identify small molecule antagonists of the TGF-beta/Smad signaling pathway - cell viability counter screen (AID 1346824). Further: on the % scale 0 is the no-effect control and ±100 the full control effect; nearly all actives have a fitted effect of over 50% in size. In outline: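 Cytotoxicity counter-screen run in the same wells as the beta-lactamase Smad reporter read: CellTiter-Glo luminescence after 30 min at room temperature. HEK 293T SBE-bla cells had 5 hr compound exposure at 37 C with TGF-beta1 (0.25 ng/mL stock).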

The nature of assay [7]: qHTS assay to identify small molecule agonists of the TGF-beta/Smad signaling pathway - cell viability counter screen (AID 1346829). Further: top concentration of the series differs between compounds; on the % scale 0 is the no-effect control and ±100 the full control effect; nearly all actives have a fitted effect of over 45% in size. In short, it runs like this:
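Luminescence from CellTiter-Glo, read after a 30 min room-temperature incubation, gives cell viability of SBE-bla HEK 293T cells treated 5 hr with compounds at 37 C.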

Assay [8] can be described thus: qHTS assay to identify small molecule agonists of the TGF-beta/Smad signaling pathway (AID 1346859; active means well fitted activation curve with a large enough effect in the signal ratio in the repeat runs, not every such curve was filed as active; the % refers to the signal ratio; further: series mostly up to about 77 µM; on the % scale 0 is the no-effect control and ±100 the full control effect). In short, it runs like this: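 Stable Smad binding element-beta-lactamase HEK 293T cells; 5 hr compound exposure at 37 C under 5% CO2; 2 hr room-temperature substrate step; fluorescence excited at 405 nm, collected at 460 nm and 530 nm.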
Assay [9] in a line: Human pregnane X receptor (PXR) small molecule agonists, qHTS cell viability counter screen (AID 1346977). Further: on the % scale 0 is the no-effect control and ±100 the full control effect; nearly all actives have a fitted effect of over 50% in size. In outline:
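Readout is CellTiter-Fluor fluorescence from PXR-Luc HepG2 cells. Plated cells rested 5hr, then were treated with compounds for 24hr at 37C and 5% CO2, with reagent present during the last hour.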

Assay [10] in a line: Caspase-3/7 induction in HepG2 cells by small molecules, qHTS assay (AID 1346978). Further: on the % scale 0 is the no-effect control and ±100 the full control effect; nearly all actives have a fitted effect of over 15% in size. In short, it runs like this:
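Caspase-3/7 induction was measured by Caspase-Glo 3/7 luminescence (30 min, room temperature) after a 17 hr compound exposure of wild-type HepG2 cells seeded at 2,000 per well and pre-incubated 5 hr.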

Assay [11] is described as follows: Caspase-3/7 induction in CHO-K1 cells by small molecules, qHTS cell viability counter screen (AID 1346979). Further: on the % scale 0 is the no-effect control and ±100 the full control effect; nearly all actives have a fitted effect of over 35% in size. In outline: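 To flag cytotoxic compounds, treated CHO-K1 wild-type cells were given CellTiter-Fluor at 16hr and read fluorescently after 1hr at 37C; the caspase-3/7 luminescence was measured in these same wells.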
The nature of assay [12]: Caspase-3/7 induction in CHO-K1 cells by small molecules, qHTS assay (AID 1346980). Further: on the % scale 0 is the no-effect control and ±100 the full control effect; nearly all actives have a fitted effect of over 15% in size. In short, it runs like this:
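Luminescent Caspase-Glo 3/7 read (30min, room temperature) quantified apoptosis induction. Cells were wild-type CHO-K1, treated with compound for 17hr at 37 C and 5% CO2.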

The nature of assay [13]: Caspase-3/7 induction in HepG2 cells by small molecules, qHTS cell viability counter screen (AID 1346981). Further: series mostly up to about 92 µM; on the % scale 0 is the no-effect control and ±100 the full control effect; nearly all actives have a fitted effect of over 30% in size. In outline:
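Cell viability is measured as a cytotoxicity counter screen alongside the Caspase-Glo 3/7 readout in identical wells. Wild-type HepG2 cells are treated with test compounds for 16 hr at 37 C before CellTiter-Fluor addition and a 1-hr incubation.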

The target in assay [14] is Nuclear receptor subfamily 1 group I member 2 (Homo sapiens) (UniProt O75469). In words: Human pregnane X receptor (PXR) small molecule agonists, qHTS assay (AID 1346982). Further: on the % scale 0 is the no-effect control and ±100 the full control effect; nearly all actives have a fitted effect of over 35% in size. In outline:
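Cells: HepG2 stably carrying PXR-Luc. Medium held 5% charcoal-stripped FBS. Compounds in DMSO added after 5 hr plating, incubated 24 hr, then luminescence quantified with ONE-Glo.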

The target in assay [15] is Thyrotropin-releasing hormone receptor (Homo sapiens) (UniProt P34981). In words: qHTS assay to identify small molecule antagonists of the thyrotropin-releasing hormone receptor (TRHR) signaling pathway (AID 1346877; active means well fitted inhibition curve with a large enough effect in the repeat runs, not every such curve was filed as active; further: series mostly up to about 51 µM; on the % scale 0 is the no-effect control and ±100 the full control effect). In outline:
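Antagonism is measured as suppression of the calcium response to 1 nM TRH in TRHR-HEK293 cells that have been dye-loaded for 2 h at 37 °C after overnight plating. Each compound is tested at 15 concentrations in triplicate.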

Assay [16] has the same target. In words: qHTS assay to identify small molecule agonists of the thyrotropin-releasing hormone receptor (TRHR) signaling pathway (AID 1346891; calls by dose curve;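 further: HEK293 cells expressing TRHR with calcium dye readout; series mostly up to about 58 µM; on the % scale 0 is the no-effect control and ±100 the full control effect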). In outline:
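In 1536-format, 1500 TRHR-Hek293 cells per well grew 18 h, took up calcium dye for 2 h at 37 °C, received compound, and were read kinetically; 15-point titrations, triplicates.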

Assay [17] addresses Thyrotropin receptor (Homo sapiens) (UniProt P16473). Put plainly: qHTS assay to identify small molecule antagonists of the thyroid stimulating hormone receptor (TSHR) signaling pathway (AID 1259385; calls by dose curve; further: on the % scale 0 is the no-effect control and ±100 the full control effect; nearly all actives have a fitted effect of over 20% in size). In outline:
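Antagonist mode: compound-treated TSHR-expressing HEK293 cells were stimulated with 1.5 ng/mL TSH (final) in presence of Ro20-1724 for 30 min at RT. HTRF cAMP detection after 1 h; each compound tested at 15 concentrations, triplicate.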

Assay [18] has as its target Nuclear receptor subfamily 1 group I member 2 (Rattus norvegicus) (UniProt Q9R1A7). In words: Rat pregnane X receptor (rPXR) activation by small molecules, qHTS assay (AID 1346983). Further: on the % scale 0 is the no-effect control and ±100 the full control effect; nearly all actives have a fitted effect of over 20% in size. The settings on record: rPXR luciferase reporter cells, One-Glo luminescence, 24 h; max activation: stronger effect = higher value. In outline: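 Luminescent readout (One-Glo luciferase, 30 min room temperature) followed 24 hr compound treatment at 37 C of rPXR cells plated 2,000 per well and preincubated 5hr; qHTS format with compounds delivered in DMSO.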

Assay [19] deals with Nuclear receptor subfamily 1 group I member 2 (Homo sapiens) (UniProt O75469). In words: CYP3A4 induction through human pregnane X receptor (PXR) by small molecules, qHTS assay (AID 1346984). Further: on the % scale 0 is the no-effect control and ±100 the full control effect; nearly all actives have a fitted effect of over 40% in size. In outline: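 Quantitative HTS in DPX-2 cells, i.e. HepG2 transfected with PXR response element and CYP3A4-promoter luciferase. Compounds in DMSO incubated 24hr at 37C; then P450-Glo CYP3A4 substrate, 3uM final, 3hr; One-Glo luminescence.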
Nuclear receptor subfamily 1 group I member 2 (Homo sapiens), sequence (O75469 whole entry, looked up): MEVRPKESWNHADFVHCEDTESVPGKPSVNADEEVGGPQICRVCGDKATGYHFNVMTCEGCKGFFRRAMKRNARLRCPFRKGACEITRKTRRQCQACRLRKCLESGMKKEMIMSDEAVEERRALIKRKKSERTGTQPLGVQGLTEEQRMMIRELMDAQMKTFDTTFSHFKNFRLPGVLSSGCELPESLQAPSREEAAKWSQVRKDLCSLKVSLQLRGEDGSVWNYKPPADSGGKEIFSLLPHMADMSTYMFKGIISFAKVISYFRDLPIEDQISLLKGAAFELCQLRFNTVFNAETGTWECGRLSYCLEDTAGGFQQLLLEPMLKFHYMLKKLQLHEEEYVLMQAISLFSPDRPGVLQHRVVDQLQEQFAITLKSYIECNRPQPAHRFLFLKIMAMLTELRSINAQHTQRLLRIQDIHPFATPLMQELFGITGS

For assay [20] the target is unchanged. Put plainly: Human pregnane X receptor (PXR) activation by small molecules, qHTS assay (AID 1346985). Further: potency means the concentration at half of the fitted maximal effect; nearly all actives have a fitted effect of over 40% in size. In outline:
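DPX-2 cells (HepG2 co-transfected with a PXR response element and a CYP3A4-promoter luciferase construct) were seeded at 2,000 per well, rested 5 hr at 37C, then exposed to DMSO-dissolved compounds for 24 hr. Activation was read as luciferase luminescence.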

SMILES strings stand for the structures. Values without a mark were called inactive. Inconclusive results are not listed. Active and inactive are the calls of the source. Unless noted, the call rests on the fitted dose curve; in most records, active means well fitted curve in the direction sought with a large enough effect in the repeat runs; inconclusive means weak or mixed curves; inactive means no such curve, though single readings can be large; an effect the other way counts as inactive or inconclusive.

Thyrotropin receptor (Homo sapiens), sequence (P16473 whole entry, looked up): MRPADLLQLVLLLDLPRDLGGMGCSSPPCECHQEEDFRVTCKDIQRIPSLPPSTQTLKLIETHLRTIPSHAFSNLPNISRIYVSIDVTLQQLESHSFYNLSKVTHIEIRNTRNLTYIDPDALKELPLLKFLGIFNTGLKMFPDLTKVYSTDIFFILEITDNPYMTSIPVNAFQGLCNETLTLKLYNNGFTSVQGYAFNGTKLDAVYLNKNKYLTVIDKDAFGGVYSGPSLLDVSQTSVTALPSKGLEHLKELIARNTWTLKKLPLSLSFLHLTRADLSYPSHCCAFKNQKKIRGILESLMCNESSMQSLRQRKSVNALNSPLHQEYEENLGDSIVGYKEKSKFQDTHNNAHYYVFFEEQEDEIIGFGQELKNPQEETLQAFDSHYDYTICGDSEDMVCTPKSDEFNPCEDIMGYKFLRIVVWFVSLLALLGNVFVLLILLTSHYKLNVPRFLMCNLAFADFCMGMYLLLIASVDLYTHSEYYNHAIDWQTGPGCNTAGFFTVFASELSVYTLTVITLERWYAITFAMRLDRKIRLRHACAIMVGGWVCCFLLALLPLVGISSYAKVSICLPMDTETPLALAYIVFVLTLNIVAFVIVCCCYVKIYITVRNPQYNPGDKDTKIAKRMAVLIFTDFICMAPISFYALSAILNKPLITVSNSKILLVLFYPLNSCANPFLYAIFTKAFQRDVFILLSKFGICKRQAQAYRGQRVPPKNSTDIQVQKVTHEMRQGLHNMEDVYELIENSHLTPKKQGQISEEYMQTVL
Progesterone receptor (Homo sapiens), sequence (P06401 whole entry, looked up): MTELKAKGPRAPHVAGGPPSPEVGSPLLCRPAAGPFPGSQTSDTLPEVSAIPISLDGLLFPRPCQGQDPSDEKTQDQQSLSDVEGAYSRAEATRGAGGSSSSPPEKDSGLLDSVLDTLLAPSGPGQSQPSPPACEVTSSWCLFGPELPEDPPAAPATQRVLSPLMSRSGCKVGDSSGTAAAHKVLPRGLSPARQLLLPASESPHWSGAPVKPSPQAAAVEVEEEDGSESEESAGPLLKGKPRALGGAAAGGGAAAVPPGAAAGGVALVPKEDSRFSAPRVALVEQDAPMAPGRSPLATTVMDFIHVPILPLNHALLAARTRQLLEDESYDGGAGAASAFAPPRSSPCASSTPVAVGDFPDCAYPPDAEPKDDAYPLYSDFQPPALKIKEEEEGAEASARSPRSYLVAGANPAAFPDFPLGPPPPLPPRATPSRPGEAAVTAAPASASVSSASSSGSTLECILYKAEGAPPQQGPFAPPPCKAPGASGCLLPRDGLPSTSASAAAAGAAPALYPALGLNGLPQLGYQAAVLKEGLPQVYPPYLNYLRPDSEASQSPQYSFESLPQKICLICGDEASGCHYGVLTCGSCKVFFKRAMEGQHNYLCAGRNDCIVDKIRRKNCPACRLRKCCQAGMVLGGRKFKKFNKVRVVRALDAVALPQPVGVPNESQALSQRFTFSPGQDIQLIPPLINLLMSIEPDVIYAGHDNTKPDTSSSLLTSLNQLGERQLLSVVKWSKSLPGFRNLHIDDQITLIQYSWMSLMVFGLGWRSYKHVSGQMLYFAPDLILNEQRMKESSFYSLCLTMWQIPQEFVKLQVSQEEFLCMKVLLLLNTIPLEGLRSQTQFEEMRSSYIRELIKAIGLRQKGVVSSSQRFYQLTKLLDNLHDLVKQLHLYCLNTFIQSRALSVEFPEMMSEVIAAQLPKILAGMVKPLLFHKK
Thyrotropin-releasing hormone receptor (Homo sapiens), sequence (P34981 whole entry, looked up): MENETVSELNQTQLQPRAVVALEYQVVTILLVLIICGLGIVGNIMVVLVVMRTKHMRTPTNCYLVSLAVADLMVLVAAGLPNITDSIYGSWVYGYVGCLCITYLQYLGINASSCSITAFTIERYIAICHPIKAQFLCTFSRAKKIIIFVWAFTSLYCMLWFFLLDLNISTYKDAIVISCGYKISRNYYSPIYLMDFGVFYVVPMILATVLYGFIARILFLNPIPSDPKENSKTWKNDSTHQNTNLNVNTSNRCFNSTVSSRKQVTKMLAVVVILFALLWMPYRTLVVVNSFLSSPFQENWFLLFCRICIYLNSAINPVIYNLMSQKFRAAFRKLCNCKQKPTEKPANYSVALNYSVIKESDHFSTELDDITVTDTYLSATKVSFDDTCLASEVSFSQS
Nuclear receptor subfamily 1 group I member 2 (Rattus norvegicus), sequence (Q9R1A7 whole entry, looked up): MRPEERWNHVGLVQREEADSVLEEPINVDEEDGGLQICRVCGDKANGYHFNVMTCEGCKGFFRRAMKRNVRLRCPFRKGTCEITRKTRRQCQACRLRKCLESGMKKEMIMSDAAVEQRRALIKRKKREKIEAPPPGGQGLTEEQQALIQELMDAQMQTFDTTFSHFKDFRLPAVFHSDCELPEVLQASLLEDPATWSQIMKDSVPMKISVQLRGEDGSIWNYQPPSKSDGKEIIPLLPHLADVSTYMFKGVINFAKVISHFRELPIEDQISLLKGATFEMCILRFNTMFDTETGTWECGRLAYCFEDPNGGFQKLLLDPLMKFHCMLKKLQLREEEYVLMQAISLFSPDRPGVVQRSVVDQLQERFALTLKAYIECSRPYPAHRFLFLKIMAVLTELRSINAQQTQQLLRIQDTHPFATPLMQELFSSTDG

With `Cn1cnc2c(=O)[nH]c(N)nc21`, the outcome in assay [1], in [6], in assay [7], in assay [8], in assay [10] and in assay [12] was inactive. In assay [13], the outcome was inactive. Besides, the Potency entry in assay [2], in [3], in assay [4], in [5], in [9] and in assay [11] was “inactive” each time. In addition, the Potency entry in assay [14] is “inactive”.
`NC(=O)Nc1nc2ccccc2[nH]1`: the result in [1], in [6], in assay [7], in assay [8], in assay [10] and in [12] was inactive. Besides, the outcome in assay [13] was inactive. In addition, the Potency result in assay [2], in assay [3], in assay [4], in [5], in [9] and in assay [11] was “inactive” each time. Besides, the Potency entry in [14] was “inactive”.
`CC(=O)CCc1ccc(O)cc1`: the result in [1], in assay [6], in assay [7], in [8], in assay [15] and in [16] was inactive. For the same molecule, the result in [10], in assay [12] and in [13] was inactive. Also, the Potency entry in assay [2], in [3], in assay [4], in assay [5], in [9] and in assay [11] was “inactive” each time. Also, the Potency result in assay [14] is “inactive”.
For the molecule `COC(=O)CCCC(=O)O`, the Potency entry in assay [17], in assay [4], in [5], in [9], in [11] and in assay [14] was “inactive” each time. Besides, the result in [6], in [7], in assay [8], in assay [10], in [12] and in assay [13] was inactive.
For `CC(C)COC(=O)C(C)C`, the Potency result in assay [17], in [9], in assay [11] and in [14] was “inactive” in each case. Further, the call in assay [6], in assay [7], in [8], in assay [15], in assay [16] and in assay [10] was inactive. In addition, the molecule was called inactive in [12] and in assay [13].
Take `C=CC(=O)OCCCCCC`: the Potency entry in assay [17], in assay [2], in [3], in [9], in assay [11] and in assay [14] was “inactive” throughout. Further, the call in assay [7], in assay [8], in [15], in assay [16], in assay [10] and in [12] was inactive. For the same molecule, in assay [13], the result was inactive.
As to `O=C(O)/C=C/c1ccc(Cn2ccnc2)cc1`, the outcome in assay [1], in [6], in assay [7], in assay [8], in assay [15] and in assay [16] was inactive. Moreover, the call in [10], in assay [12] and in [13] was inactive. Moreover, the Potency entry in assay [2], in assay [3], in assay [4], in [5], in [9] and in assay [11] was “inactive” throughout. Moreover, the max activation in assay [18] is -1.1%.
`COC(=O)[C@H]1[C@H]2C[C@@H]3c4[nH]c5cc(OC)ccc5c4CCN3C[C@H]2C[C@@H](OC(=O)COc2ccc(OC)cc2)[C@@H]1OC`: the outcome in assay [1], in assay [6], in assay [7], in assay [15], in assay [16] and in assay [10] was inactive. Further, the molecule was called inactive in assay [12] and in assay [13]. Moreover, the Potency result in assay [2], in [3], in [4], in assay [5], in assay [9] and in [11] was “inactive” throughout. The Potency entry in [14] and in assay [19] was “inactive” each time. In assay [18], the max activation is -1.88%. Besides, the Potency in [20] is 10 µM (active).
Turning to `C1COCCO1`, the result in assay [1], in assay [7], in [8], in assay [15], in [16] and in assay [10] was inactive. The call in assay [12] and in [13] was inactive. The Potency result in assay [2], in assay [3], in assay [4], in assay [5], in assay [9] and in [11] was “inactive” each time. Further, the Potency entry in assay [14] was “inactive”.
Turning to `OCCN1C[C@H](O)[C@@H](O)[C@H](O)[C@H]1CO`, the outcome in assay [1], in assay [6], in assay [7], in assay [8], in assay [15] and in assay [16] was inactive. The call in [10], in assay [12] and in assay [13] was inactive. The Potency result in [2], in assay [4], in [5], in [9], in [11] and in [14] was “inactive” in each case. Moreover, the Potency entry in assay [19] was “inactive”. Moreover, in [18], the max activation is -2.71%.
Turning to `Cc1ccccc1Br`, the outcome in [1], in assay [6], in assay [7], in assay [8], in [15] and in assay [16] was inactive. The call in [10], in assay [12] and in assay [13] was inactive. Besides, the Potency entry in [2], in [3], in assay [9], in assay [11] and in assay [14] was “inactive” in each case.
`Cc1ccc(Nc2ccc(O)c3c2C(=O)c2ccccc2C3=O)cc1`: the outcome in assay [1], in assay [6], in assay [7], in assay [8], in [15] and in [16] was inactive. Besides, the result in [10], in [12] and in assay [13] was inactive. The Potency entry in assay [2], in [3], in [4], in assay [9], in [11] and in assay [14] was “inactive” in each case.
Turning to `O=c1[nH]c(=O)n([C@H]2O[C@H](CO)[C@@H](O)[C@@H]2O)cc1/C=C\Br`, the outcome in assay [1], in assay [6], in assay [7], in [8], in [15] and in [16] was inactive. In addition, the result in [10], in assay [12] and in [13] was inactive. For the same molecule, the Potency entry in assay [2], in [4], in assay [5], in [9], in [11] and in assay [14] was “inactive” each time.
